Screening data from PubChem BioAssay.
Only some compounds are listed: those with a hit (about 9.9% of all), similar ones and a draw of the others.
SW480 rerep = A quantitative high throughput screen for small molecules that induce DNA re-replication in SW480 colon adenocarcinoma cells | SW480 DNA re-replication, Hoechst DNA content imaging, 48 h | Potency, µM (titrated, usually from 46.1 µM), without a hit: at the top dose re-replication activation, actives largely listed as activators | actives 1.8% (n = 340,000) | AID 624297, 2012; further: potency means the concentration at half of the fitted maximal effect; % of control where 0% means no effect; nearly all actives have a fitted effect of over 55% in size
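Compounds, transferred as 23 nL by pin tool, were incubated with cells for 48 hr; DNA content per nucleus was then quantified by Hoechst staining and fluorescence plate imaging.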
KB-3-1 tox = qHTS assay for MDR1-selective chemotherapeutics: Primary screen using the parental adenocarcinoma cell KB-3-1 | KB-3-1 viability, CellTiter-Glo ATP luminescence, 72 h | Potency, µM (doses to about 46.1 µM), actives largely listed as cytotoxic | actives 1.4% (n = 400,000) | AID 1347075, 2019; further: potency means the concentration at half of the fitted maximal effect; on the % scale 0 is the no-effect control and ±100 the full control effect; nearly all actives have a fitted effect of over 60% in size
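72 h, 37 °C compound treatment of KB-3-1 parental cells; CellTiter-Glo added, 10 min, luminescence read. Data corrected against DMSO-only plates and normalized before curve fitting.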
MCF10A rerep = A quantitative high throughput screen for small molecules that induce DNA re-replication in MCF 10a normal breast cells; MCF 10A DNA re-replication, Hoechst nuclear intensity, 48 h; Potency, µM (titrated, usually from 46.1 µM), without a hit: top-dose activity, positive = re-replication, usual class: activators; actives 2.9% (n = 350,000); further: potency means the concentration at half of the fitted maximal effect; % of control where 0% means no effect; nearly all actives have a fitted effect of over 50% in size
KB-V1 MDR tox = qHTS assay for MDR1-selective chemotherapeutics: Primary screen using the drug-selected MDR subline cells KB-V1. KB-V1 MDR cells viability, CellTiter-Glo, 72 h. Potency, µM (series often up to 46.1 µM), hits mostly cytotoxic. actives 3.4% (n = 400,000). AID 1347076, 2019; further: potency means the concentration at half of the fitted maximal effect; on the % scale 0 is the no-effect control and ±100 the full control effect; nearly all actives have a fitted effect of over 60% in size
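Following 72 h at 37 degrees C with compound, KB-V1 cell viability was read by CellTiter-Glo luminescence, medium being phenol-red-free DMEM plus 10% FBS; concentration-response parameters came from normalized, curve-fitted qHTS data.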
IL-1B inflam inh = qHTS for Inhibitors of Inflammasome Signaling: IL-1-beta AlphaLISA Primary Screen; activity change, % at 57.5 µM; actives 4.7% (n = 360,000); THP-1 LPS/ATP IL-1B secretion, AlphaLISA, 16 h; active compounds read low; in the data active means activity change below about -50%; inconclusive means mostly about -30% to -49%; further: on the % scale 0 is the no-effect control and ±100 the full control effect
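Secreted IL-1B measured by AlphaLISA bead assay after 16 h compound exposure of THP-1 cells; compounds (final up to 57.5 uM) added 1 h before LPS (250 ng/mL) and ATP (1.25 mM) stimulation; lower signal means less secretion.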
An asterisk follows results filed as active; i = inactive; ? = inconclusive; . = no result shown; [ ] = dose if it differs, or a comment. Unless noted, the call rests on the fitted dose curve; in most records, active means well fitted curve in the direction sought with a large enough effect; inconclusive means small, poorly fitted or top-dose-only effect, or another doubt; inactive means no such curve, though single readings can be large; an effect the other way counts as inactive or inconclusive.

SMILES	SW480 rerep	KB-3-1 tox	MCF10A rerep	KB-V1 MDR tox	IL-1B inflam inh
N#C/C(=C\c1ccc(OC(F)F)cc1)C(=O)N1CCCCC1	-1.5%	i	13µM*	i	?
N=c1c(C(=O)NCc2ccco2)cc2c(=O)n3ccccc3nc2n1CCc1ccccc1	13µM*	18.4µM*	8.2µM*	20.6µM*	-0.9
Cc1cc(NC(=O)c2cc(-c3ccccn3)nc3c(Cl)cccc23)no1	0.4%	.	?	.	16.9
Cc1ccc(NC(=O)C[n+]2cc(-c3ccc(C)cc3)n3c2CCC3)cc1	-43.8%	i	0.0%	i	.
CC1=NN(c2ccccc2)C(=O)/C1=C/c1c(O)n(-c2ccc(F)cc2)[nH]c1=O	?	20.6µM*	-10.5%	7.31µM*	-29.4
CCOC(=O)N1C(=O)[C@](c2ccc(Cl)cc2)(C(C)C)N1C(=O)OCC	?	i	?	i	-98.2*
CN(c1ccccc1C(=O)Nc1ccccc1C(=O)NCc1ccco1)S(C)(=O)=O	16.5%	i	1.8%	14.6µM*	-9.2
Cc1cccc(CNC(=O)C2CCC(CNS(=O)(=O)c3ccc4c(c3)CCCC(=O)N4)CC2)c1 (stereo unspecified)	.	i	.	?	.
Cn1cccc([N+](=O)[O-])c1=O	.	i	.	i	-17.5
Cc1cc2ncn(/N=C/c3ccc([N+](=O)[O-])o3)c2cc1C	20.6µM*	i	20.6µM*	?	?
Cn1c(-c2ccc(Cl)cc2)ccc(C#N)c1=O	0.9%	?	-177.7%[0.0737 µM]	5.8µM*	29.4
C=CCNCCOc1c(C)cc(C)cc1Cl	0.1%	i	4.6%	i	12.2
CCc1cc(SC#N)cc(C)c1NC(=O)CCl	23.1µM*	?	16.4µM*	i	-101.3*
CCc1nc(SCC(=O)N2CCc3ccccc32)c2oc3ccccc3c2n1	14.0%	i	6.1%	i	5.9
CCC(C)OC(=O)C[N+](C)(C)CCOC1CC2CCC1(C)C2(C)C (stereo unspecified)	-12.9%	20.6µM*	?	i	-27.7
C/C(=N\NC(=O)c1ccccc1)c1nc2ccccc2n1C	13µM*	i	7.4%	?	0.4
O=C(Nc1nc(=O)c2ccccc2s1)c1ccc(F)cc1	-3.4%	i	?	i	-99.3*
COc1ccc(CN2CCc3c([nH]c4ccccc34)C2)c(OC)c1C	19.5%	i	?	i	-89.0*
COc1ccc(OCCN2CCC(C(=O)NC(c3ccc(Cl)cc3)c3cnccn3)CC2)cc1 (stereo unspecified)	.	i	.	i	-54.1*
Cc1cc2cc(C(c3nnnn3Cc3ccccc3)N3CCc4ccccc43)c(=O)[nH]c2cc1C (stereo unspecified)	?	i	7.4%	8.2µM*	8.2
CC1CN(Cc2ccccc2)c2ccccc2NC1=S (stereo unspecified)	2.4%	?	41.0%	20.6µM*	-5.0
CCOc1cc(/C=N\NC(N)=O)cc(Br)c1OC(C)C	?	7.31µM*	?	11.6µM*	0.0
Fc1ccc(-c2nnc(Cc3ccc(Cl)cc3)o2)cc1	-14.8%	i	1.1%	i	0.0
COc1c(O[C@@H]2O[C@H](CO)[C@@H](O)[C@H](O)[C@H]2O)cc2c(c1OC)-c1ccc(SC)c(=O)cc1C(NC(C)=O)CC2 (stereo partly specified)	?	i	-26.3%	i	40.5
COc1ccc(NC(=O)c2cccc(Oc3ccc([N+](=O)[O-])cc3Cl)c2)cc1	?	?	6.51µM*	?	39.0
SMILES	SW480 rerep	KB-3-1 tox	MCF10A rerep	KB-V1 MDR tox	IL-1B inflam inh
Cc1cc[n+](C2=C([O-])c3ccccc3C(=O)/C2=N\S(=O)(=O)c2cccs2)cc1C	?	i	20.6µM*	i	53.7
Nc1c(C(=O)NCCN2CCOCC2)c2nc3ccccc3nc2n1CCc1ccccc1	16.4µM*	i	1.84µM*	23.1µM*	-58.9*
NC(=O)CN1C(=O)C(O)(CC(=O)/C=C\c2ccc3c(c2)OCO3)c2ccccc21 (stereo unspecified)	14.3%	i	?	i	-88.0*
CCC1Oc2ccccc2N(CC(=O)NCc2cccs2)C1=O (stereo unspecified)	4.2%	i	-0.6%	i	0.0
C[C@@]12C(=O)OC(=O)[C@]1(C)C1CCC2O1	?	?	-2.8%	5.8µM*	-4.7
O=C(NCc1ccc(F)cc1)c1cc(C2CCCCN2C(=O)c2ccc3c(c2)CCO3)on1 (stereo unspecified)	.	20.6µM*	.	?	-9.3
CN(Cc1ccc(C(C)(C)C)cc1)C(=O)C1CCN(C(=O)Nc2ccccc2)CC1	-273.8%	?	31.5%	i	-60.5*
O=C(NC1CCCC1)c1cccc(S(=O)(=O)N2CCCC2)c1	-9.8%	i	-0.8%	i	14.0
O=C(Nc1ccc(Cl)c(C(=O)N2CCOCC2)c1)c1ccccc1	-5.3%	i	4.4%	i	26.4
Cn1c(SCC(=O)N2CCc3ccccc3C2)nnc1-c1ccncc1	-0.3%	i	12.2%	i	23.4
CC(=O)c1ccc(N2CCN(C(=S)Nc3ccc(Oc4ccccc4)cc3)CC2)cc1	-4.3%	i	?	?	-65.8*
COc1cc(C2=NOC(C(=O)Nc3ccc(C(C)=O)cc3)C2)cc(OC)c1OC (stereo unspecified)	-3.9%	i	2.3%	i	-5.5
CC(=O)C1=CCC(c2ccccc2)N(Cc2ccccc2)C1 (stereo unspecified)	.	?	.	?	-111.7*
CCOC(=O)N1CCN(S(=O)(=O)c2ccc(OCC)cc2)CC1	-1.8%	i	-1.3%	16.4µM*	11.6
COc1ccc(C2OC(=O)CC2C(=O)NC2CCCC(C)C2C)cc1OC (stereo unspecified)	12.7%	i	8.1%	?	9.0
CCOc1cccc(C(=O)Nc2ccc3ccccc3c2)c1	24.1%	i	16.3%	?	-17.3
CCOC(=O)c1nnc(-c2ccccc2)nc1Sc1c(Cl)cccc1Cl	?	i	14.6µM*	i	-116.1*
O=C(CCNS(=O)(=O)c1cccs1)NCc1ccccc1	-6.5%	i	3.1%	i	-1.8
COc1ccc(C2=NOC(C(=O)N3CCCCCC3)C2)cc1OC (stereo unspecified)	-7.3%	i	-6.7%	18.4µM*	11.5
CC(C)n1c(O)c(N=NC(=O)C2COc3ccccc3O2)c2ccccc21 (stereo unspecified)	?	i	13µM*	16.4µM*	-88.8*
O=c1c2ccccc2cnn1-c1ccc2ccccc2c1	-1.0%	i	1.3%	?	5.7
O=C(Cn1ncc2c3ccccc3n(Cc3ccccc3)c2c1=O)NCCc1ccc(Cl)cc1	.	i	.	i	.
